Bioassay records as filed in PubChem BioAssay.
HP1b chromo inh – inhibitors of HP1-beta chromodomain binding to methylated histone tails. P83916. AlphaScreen HP1-beta / biotin-H3K9me3 peptide binding. Potency, µM (highest dose often 114 µM), for the others: at the highest dose activity change, negative = inhibition, hits mostly inhibitors. actives 0.56% (n = 390,000). AID 540317; note: nearly all actives have a fitted effect of over 70% in size
Target sequence (P83916 whole entry, looked up): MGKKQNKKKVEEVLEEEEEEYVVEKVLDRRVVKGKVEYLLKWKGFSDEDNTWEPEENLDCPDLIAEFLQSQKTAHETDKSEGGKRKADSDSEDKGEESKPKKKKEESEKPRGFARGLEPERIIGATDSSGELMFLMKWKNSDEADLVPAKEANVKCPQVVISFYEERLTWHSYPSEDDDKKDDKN
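AlphaScreen: HP1-beta (50 nM) preformed 30 min with biotin-H3(1-18)K9me3 peptide (50 nM) in PBS pH 7.4, 0.01% Tween-20. Compound added for 30 min at RT, then streptavidin donor/nickel chelate acceptor beads (10 ug/mL) for 30 min.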
JMJD2A Tudor – blocks the human JMJD2A Tudor domain; O75164; AlphaScreen JMJD2A-Tudor / H3K4me3 peptide binding; Potency, µM (highest dose often 114 µM), without a hit: at the highest dose activity change, negative = inhibition, usual class: inhibitors; actives 4.4% (n = 390,000); AID 504339; note: % is set by controls: 0 for no effect and ±100 for the full control effect; nearly all actives have a fitted effect of over 50% in size
BAZ2B block – blocks human BAZ2B; Q9UIF8; AlphaScreen BAZ2B-H3K14Ac peptide displacement; Potency, µM (series often up to 114 µM), for the others: at the top dose activity change, negative = inhibition, actives largely listed as inhibitors; actives 4.4% (n = 360,000); AID 504333; note: % is set by controls: 0 for no effect and ±100 for the full control effect; nearly all actives have a fitted effect of over 60% in size
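In this displacement format the biotinylated H3(5-23) peptide acetylated at Lys14 serves as ligand at 50 nM, with BAZ2B at 50 nM in PBS pH 7.4 containing 0.01% Tween-20. Donor and acceptor beads are 10 ug/mL final.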
L3MBTL1 inh – L3MBTL1 (human) inhibition. actives 0.66% (n = 230,000). Potency, µM (highest dose often 57.1 µM), without a hit: at the highest dose activity, negative = inhibition, actives largely listed as inhibitors. AlphaScreen L3MBTL1–H3K9me1 peptide binding; note: % is set by controls: 0 for no effect and ±100 for the full control effect; nearly all actives have a fitted effect of over 60% in size
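First, the protein-peptide complex forms for 30 min at room temperature (L3MBTL1 50 nM, biotinylated H3K9me1 peptide 75 nM). Next, compounds are pin-transferred and incubated 30 min. Finally, AlphaScreen beads are added and read after 30 min.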
GLS inh – inhibitors of human glutaminase (GLS); O94925; GLS enzymatic activity, qHTS titration; Potency, µM (doses to about 45.5 µM), for inactives: top-dose activity change, negative = inhibition, hits mostly inhibitors; actives 0.21% (n = 410,000); note: % is set by controls: 0 for no effect and ±100 for the full control effect
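Read-out is an Amplex red fluorescence increase coupled through glutamate oxidase and HRP, measured before and after 30 min room-temperature incubation. hKGA is in 45 mM KH2PO4 (pH 8.2) with 0.02% Tween-20; glutamine added as 1mM solution.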
G9a block – G9a (human) methyltransferase inhibition; Q96KQ7; G9a H3K9 monomethylation, AlphaScreen, 2 h; Potency, µM (highest dose often 102 µM), without a hit: at the highest dose activity, negative = inhibition, actives largely listed as inhibitors; actives 8.8% (n = 350,000); AID 504332; note: % is set by controls: 0 for no effect and ±100 for the full control effect; nearly all actives have a fitted effect of over 75% in size
Target sequence (Q96KQ7 913-1193 limits assumed): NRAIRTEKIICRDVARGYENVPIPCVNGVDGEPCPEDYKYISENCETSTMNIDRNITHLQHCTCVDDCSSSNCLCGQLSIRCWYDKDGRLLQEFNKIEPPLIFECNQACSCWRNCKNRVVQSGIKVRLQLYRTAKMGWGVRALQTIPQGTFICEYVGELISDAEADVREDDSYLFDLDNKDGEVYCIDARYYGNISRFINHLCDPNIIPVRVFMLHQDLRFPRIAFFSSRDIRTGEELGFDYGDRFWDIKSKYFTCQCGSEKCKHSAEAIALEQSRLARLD
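AlphaScreen detection with an anti-monomethyl H3K9 antibody quantified product after a 2 h room-temperature reaction containing 500 nM biotinylated H3K9 peptide, 20 µM SAM and 20 nM enzyme, which had been preincubated 15 min with compound.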
An asterisk follows results filed as active; ? = inconclusive; / = no result shown; [ ] = dose if it differs, or a comment. Shown are actives, neighbours in structure and some others; about 10% of the full set was active somewhere. Calls come from the whole dose curve; as a rule, active = well fitted curve in the direction sought with a large enough effect; inconclusive = small, poorly fitted or top-dose-only effect, or another doubt; inactive = no such curve, though single readings can be large; an effect the other way counts as inactive or inconclusive. Potency is the fitted concentration of half-maximal effect.

SMILES	HP1b chromo inh	JMJD2A Tudor	BAZ2B block	L3MBTL1 inh	GLS inh	G9a block
COc1cc(/C=N/N2C(C)CCCC2C)cc(OC)c1O (configuration not stated)	2.8%	-27.5%	7.6%	/	23.5%	?
C[C@](Cc1ccc(O)c(O)c1)(NN)C(=O)O	/	/	/	/	/	2.24µM*
Cc1nc2c(=O)n(C)c(=O)n(C)c2nc1Cl	53.3%	-6.3%	5.5%	13.4%	18.2%	-6.3%[59 µM]
CCc1ccc(S(=O)(=O)c2nnn3c2nc(NCc2cccs2)c2sccc23)cc1	17.9%	-19.4%	?	/	-7.5%	-30.5%[59 µM]
Cc1cccc(NC(=O)CSc2nc3c(sc4ccccc43)c(=O)n2CCCC(=O)NC2CCCC2)c1	43.8%	3.4%	1.4%[57.1 µM]	/	4.3%	5.6%[59 µM]
CCOCCCNC(=S)N1CCN(CC)CC1	?	25.1µM*	50.1µM*	1.5%	-0.5%	22.4µM*
Cc1c(C)c2c(c(C)c1OC(=O)c1cccnc1)CC[C@@](C)(CCC[C@H](C)CCC[C@H](C)CCCC(C)C)O2	/	/	/	/	-9.5%	27.5%[59 µM]
Cc1cc(/C=C2/SC(=S)N(c3cccc(Cl)c3)C2=O)c(C)n1-c1cccnc1	-21.8%	?	/	/	7.9%	/
CN(C)CCCN(C(=O)CCS(=O)(=O)c1ccccc1)c1nc2cc3c(cc2s1)OCO3	35.4%	-20.5%	-10.8%	/	-7.0%	/
CC(C)C[C@@H]1NC(=O)[C@H](C(C)C)NC(=O)c2cc([N+](=O)[O-])cc(I)c2NCC[C@@H](C(N)=O)NC1=O	23.5%	-19.6%	79.4µM*	-3.6%	-13.0%	12.6µM*
COc1cccc(NC(=O)c2cnn(-c3ccccc3)c2-n2cccc2)c1	20.4%	-16.0%	3.5%	/	-10.9%	-2.8%[59 µM]
COc1ccc(-n2c(-c3cnccn3)n[nH]c2=S)cc1	15.5%	8.91µM*	?	0.7%	0.3%	5.01µM*
Oc1c(C(c2ccccc2F)N2CCC3(CC2)OCCO3)sc2nc(-c3ccco3)nn12 (configuration not stated)	35.9%	-4.5%	0.3%	/	7.8%	-3.3%[59 µM]
COc1ccc(-n2c(/C=C/c3cccc4ccccc34)nc3ccccc3c2=O)cc1Cl	40.3%	-6.1%	-1.5%	/	0.3%	-3.3%[59 µM]
CN1CCN(c2ncc3nc(-c4cccs4)c(=O)n(C[C@H]4CCCO4)c3n2)CC1	/	/	/	/	/	-0.3%[12.7 µM]
CCOC(=O)N1CCN(C(=O)C2CCN(C(=O)Nc3ccccc3)CC2)CC1	27.6%	-11.0%	/	5.3%	-1.3%	/
O=C(CN1CCN(Cc2ccccc2)CC1)Nc1nc2ccccc2s1	22.4%	-20.7%	-15.4%	/	4.2%	0.0%
Cc1ccc2[nH]c3c(=O)n(N)c(C)nc3c2c1	-4.4%	-8.2%	-12.0%	0.1%	7.6%	-26.0%
Cc1cc(C)n2nc(SC(C)C(=O)NCc3ccco3)nc2n1 (configuration not stated)	26.6%	-2.5%	?	-2.1%	8.6%	56.2µM*
CCOc1ccc(S(=O)(=O)Nc2cc(Sc3ncn[nH]3)c3oc(=O)sc3c2)cc1	/	/	?	-29.7%	/	31.6µM*
COCCNC(=O)/C(C#N)=C/c1c(N2CCN(c3ccc(OC)cc3)CC2)nc2c(C)cccn2c1=O	-12.9%	50.1µM*	39.8µM*	/	26.6%	28.2µM*
Nc1c(Cl)ncnc1N/N=C/c1cccc(O)c1	21.1%	-21.4%	-23.6%	/	13.5%	30.5%[12.7 µM]
Cc1ccc(-n2nc(C(C)(C)C)cc2NC(=O)Nc2ccc(OCCN3CCOCC3)c3ccccc23)cc1	/	/	/	/	5.5%	/
Cc1ccc2oc(C(=O)N(Cc3ccc(N(C)C)cc3)CC3CCCO3)c(C)c2c1 (configuration not stated)	?	50.1µM*	11.2µM*	/	21.1%	28.2µM*
CCCCN(Cc1cccs1)S(=O)(=O)c1cc(-c2cc(C)no2)ccc1C	69.3%	26.0%	16.3%	/	2.6%	29.6%[59 µM]
SMILES	HP1b chromo inh	JMJD2A Tudor	BAZ2B block	L3MBTL1 inh	GLS inh	G9a block
[O-]/C(=C(\C(=S)Nc1cccc2ccccc12)[n+]1ccccc1)c1ccc(Cl)s1	?	?	35.5µM*	?	-2.8%	?
CCSc1nc2sc3c(c2c(=O)[nH]1)CCc1ccccc1-3	34.0%	-6.2%	10.6%	-5.6%	-23.7%	50.1µM*
COc1ccc2c(CNCc3cccs3)c(C(=O)O)n(Cc3cccc(F)c3)c2c1	5.5%	-28.6%	-23.4%	/	5.1%	?
CC(=O)Nc1ccc(S(=O)(=O)NCc2ccccn2)cc1	-3.6%	5.01µM*	6.1%	6.8%	9.2%	12.6%[59 µM]
O=C(c1cc([N+](=O)[O-])ccc1Cl)N1CCN(c2ccc(F)cc2)CC1	4.4%	-20.7%	-36.4%	-1.4%	-1.9%	44.7µM*
Cc1ccc(C(=O)N2N=C(c3ccccc3O)CC2c2ccccc2)cc1 (configuration not stated)	1.1%	-18.2%	-0.8%	/	-5.5%	1.0%
CC(=O)Nc1ccc2c(c1)Cc1cc(N3C(=O)C=CC3=O)ccc1-2	?	7.08µM*	/	/	4.4%	/
CCOC(=O)c1cnc(-n2[nH]c(C)cc2=O)[nH]c1=O	50.1µM*	2.82µM*	1.78µM*	3.16µM*	-2.9%	?
O=C(C[n+]1ccccc1)N/N=C/c1ccc(Br)cc1	28.3%	-12.4%	-26.6%	-1.3%	0.6%	5.3%[2.33 µM]
CCCCc1nc2ccccc2n1CC(=O)N(COCC)c1c(C)cccc1CC	62.7%	-5.9%	-2.0%	/	7.2%	-5.0%[59 µM]
CCOC(=O)N/N=C/c1ccc(N(CC)CC)cc1O	-20.4%	-35.9%	?	-11.7%	35.8%	?
CN(C)c1oc(-c2ccc(OCc3ccccc3)cc2)nc1C#N	?	?	?	?	-1.2%	11.2µM*
Cc1cc(=O)n2nc(N3CCC(C(=O)NCCCOC(C)C)CC3)sc2n1	26.0%	1.3%	-0.1%	/	-9.9%	17.1%[59 µM]
COC(=O)NC(NS(=O)(=O)c1ccccc1)(C(=O)OC)C(F)(F)F (configuration not stated)	-0.6%	-13.1%	15.7%	?	50.9%	11.7%
COc1ccc(C(=O)Nc2ccc(N3CCOCC3)cc2)cc1OC	8.5%	-9.8%	7.1%	4.7%	13.8%	3.8%[59 µM]
CCc1cccc(C)c1NC(=O)NC1COc2ccccc2C1 (configuration not stated)	23.4%[57 µM]	-8.1%	6.5%	/	-2.0%	3.4%[59 µM]
CC1(C2(O)CC(c3ccccc3)ON2)CCCCC1 (configuration not stated)	/	/	42.5%	/	/	39.8µM*
